About 83,000 compounds went through this panel and 20% of them were active in at least one assay; those are over-represented in the sample as a whole.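 Treatment: one concentration, 48 hours, 96-well format. Scoring: percent growth, with anything below 10 considered active.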 The source made the active and inactive calls.

For this experiment, the system named is HL-60(TB) leukemia. Put plainly: NCI-60 one-dose screen, 48 h (100 = growth as untreated, 0 = no growth, -100 = all killed). The conditions noted are these: 10 µM unless noted.
Turning to `O=C(O)c1cccc(-n2ncc(Cl)c(Cl)c2=O)c1`, the growth was 107% (inactive). Take `COc1ccc(/C=C2\Oc3cc(C)c(Cl)cc3C2=O)cc1OC`: the growth is 100% (inactive). With `CCN(CC)CCSc1c2ccc(Cl)cc2nc2ccc(OC)cc12`, the growth is 68.8% (inactive). To `COc1cc2ncnc(-n3ncc4cc(NC(=O)Nc5ccc(Cl)c(C)c5)ccc43)c2cc1OC` belongs 114% (inactive); to `COc1ccc(CCn2cncc2-c2c[nH]c3ccccc23)cc1`, 93.5% (inactive). On to `COC(=O)/C=C1/CCC2C3CCC4=CC(=O)C(Br)CC4(C)C3C(=O)CC12C` (stereo unspecified), for which the growth was 75.1% (inactive). To `NNc1ccccc1C(=O)O` belongs 49.1% (inactive); to `Cc1cc2ccccc2c2cc3ccccc3cc12`, 49.4% (inactive); to `N#Cc1cc(-c2ccnc(Nc3ccc(NC(=O)CCl)cc3)n2)ccc1N1CCCC1`, -49.2% (active). To `Cc1ccc(C(=O)/C(=C/c2ccc([N+](=O)[O-])cc2)SCc2ccc(Cl)cc2)cc1` belongs 58% (inactive); to `CNC(=O)c1c(NC(=O)c2ccc(C(C)(C)C)cc2)sc2c(CN(C)C)c(O)ccc12`, -33% (active); to `O=[N+]([O-])c1cccc([I+]c2ccccc2)c1`, 37.9% (inactive). Regarding `Clc1nc2ccc(Br)cc2cc1-c1nc2ccccc2[nH]1`, the growth is 87.6% (inactive). `Cc1nn(-c2ccccc2)c2c1N=c1s/c(=C\c3ccc(C(F)(F)F)cc3)c(=O)n1CN2`: the growth was 91.2% (inactive). For `CC(=S)NC(=O)C(=O)/C=C1/NC(=O)C(=O)S1`, the growth was 104% (inactive). To `Cc1c([C@H](C(Cl)Cl)[C@H](O)[C@H]2C[C@H](C)C(=O)O2)ccc2c1C(=O)[C@H]1[C@H]2C[C@@H](Br)[C@@]23O[C@@H](CO[C@H]2O)CC13C` (stereo partly specified) belongs -16.4% (active).
